Source: PubChem BioAssay
Shown are actives, neighbours in structure and some others; about 1.8% of the full set was active somewhere.
PME-1 primary – blocks human protein phosphatase methylesterase 1; Q9Y570; recombinant PME-1, FP-Rh probe fluorescence polarization; inhibition, % at 5.9 µM; hit rate 0.53% among 320,000; AID 2130;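 active means inhibition above the campaign mean of all compounds plus 3 SD, cut at about 26% in these data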;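 further: competitive labeling of PME-1 active site by serine hydrolase directed probe; 0% = PME-1 with DMSO and 100% = wells lacking PME-1 enzyme; inhibitors block probe labeling so polarization falls and inhibition rises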
Target sequence (Q9Y570 whole entry, looked up): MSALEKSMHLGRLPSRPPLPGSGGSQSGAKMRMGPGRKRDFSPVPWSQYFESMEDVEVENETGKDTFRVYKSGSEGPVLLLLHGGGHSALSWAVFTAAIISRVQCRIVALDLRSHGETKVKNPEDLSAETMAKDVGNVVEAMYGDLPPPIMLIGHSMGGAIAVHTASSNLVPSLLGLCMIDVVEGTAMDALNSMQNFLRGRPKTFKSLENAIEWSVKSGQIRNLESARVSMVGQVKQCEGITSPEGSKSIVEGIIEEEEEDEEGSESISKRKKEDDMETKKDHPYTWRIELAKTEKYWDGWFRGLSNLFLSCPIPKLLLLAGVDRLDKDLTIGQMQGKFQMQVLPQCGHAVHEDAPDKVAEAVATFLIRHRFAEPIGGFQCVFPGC
LYPLA2 counter – counter-screen for PME1 inhibitors: inhibitors of human LYPLA2 | O95372 | recombinant LYPLA2, FP-Rh probe fluorescence polarization | inhibition, % at 5.9 µM | hit rate 0.38% among 320,000;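 active means inhibition above the screen-wide mean plus 3 SD, limit set per campaign, cut at about 26% in these data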;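 further: 0% = LYPLA2 with DMSO and 100% = wells lacking LYPLA2 enzyme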
Fam108B inh – blocks mouse Fam108B hydrolase in RBBP9 counter-screen. recombinant Fam108B, FP-Rh probe fluorescence polarization. hit rate 0.33% among 300,000. inhibition, % at 9.51 µM. AID 1947;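 active means inhibition above the screen mean inhibition plus 3 SD, computed separately per campaign, cut at about 18% in these data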;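 further: inhibitors lower polarization as less probe binds the enzyme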
PAD4 FP inh – PAD4 (human) enzyme inhibition; hit rate 0.41% among 330,000; AID 485272; Q9UM07; inhibition, % at 6.36 µM; recombinant PAD4, RCA probe fluorescence polarization;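 active means percent inhibition above a cutoff equal to the mean of all tested compounds plus 3 SD, cut at about 15% in these data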;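 further: 0% = PAD4 with RCA probe and DMSO and 100% = probe without PAD4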
GSTO1 counter – counter-screen for RBBP9 inhibitors: inhibitors of human GSTO1; recombinant GSTO1, activity-based probe fluorescence polarization; hit rate 1.1% among 300,000; AID 1974; P78417; inhibition, % at 5.96 µM;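 active means inhibition above the campaign mean inhibition plus 3 SD, cut at about 35% in these data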;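 further: 0% = GSTO1-1 with DMSO and 100% = wells lacking GSTO1-1 enzyme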
LYPLA1 inh – LYPLA1 (human) inhibition in PME1 counter-screen | O75608 | inhibition, % at 5.9 µM | recombinant LYPLA1, FP-Rh probe fluorescence polarization | hit rate 0.16% among 320,000;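 active means inhibition above the mean of all tested compounds plus 3 SD, set per campaign, cut at about 14% in these data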;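 further: inhibitors block serine hydrolase probe labeling of LYPLA1 so polarization falls; 0% = enzyme with DMSO and 100% = wells lacking LYPLA1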
Target sequence (O75608 whole entry, looked up): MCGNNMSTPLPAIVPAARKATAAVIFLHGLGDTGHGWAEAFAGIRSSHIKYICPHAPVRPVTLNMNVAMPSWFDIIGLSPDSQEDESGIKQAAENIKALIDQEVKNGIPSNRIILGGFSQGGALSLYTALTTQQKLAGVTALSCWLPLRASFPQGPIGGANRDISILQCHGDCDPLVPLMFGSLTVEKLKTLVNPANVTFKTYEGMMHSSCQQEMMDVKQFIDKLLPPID
Fam108b inh conf – confirmation of mouse Fam108b serine hydrolase inhibitors. recombinant Fam108b, FP-Rh probe fluorescence polarization. shares compounds with Fam108B inh. hit rate 44% among 930. inhibition, % at 9.51 µM;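 active means inhibition above a limit from the primary screen, the mean over all compounds plus 3 SD, cut at about 19% in these data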;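 further: 0% = median of active Fam108b wells and 100% = catalytically dead S170A mutant; inhibitors free the probe so polarization falls as inhibition rises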
Fam108b ABPP HTS – mouse ABHD17B inhibition. inhibition, % at 20 µM. recombinant Fam108b, gel-based ABPP, fluorophosphonate probe. shares compounds with Fam108B inh. hit rate 44% among 260; in the data active means inhibition above about 40%
* marks the source's active call; other numbers are inactive results; x = no result given.

SMILES	PME-1 primary	LYPLA2 counter	Fam108B inh	PAD4 FP inh	GSTO1 counter	LYPLA1 inh	Fam108b inh conf	others
CCN1CCN(CCCNC(=O)C2CCCN(c3nc4c(C)cc(C)cc4s3)C2)CC1 (stereo not given)	-5.4	3.7	-4.7	-3.0	3.5	-0.2	x
S=C(NCc1ccc2[nH]c3c(c2c1)CCCC3)Nc1ccccc1	9.4	6.7	21.4*	-0.6	-5.4	-1.6	13.0
Cc1ccc(N(C)S(=O)(=O)c2cccc(C(=O)NNC(=O)c3ccncc3)c2)cc1	3.2	2.7	x	3.3	x	-0.4	x
COc1cc(-c2nc(-c3ccc4c(c3)-c3ccccc3S4(=O)=O)c(-c3ccccc3)[nH]2)cc(OC)c1O	0.6	-12.7	32.3*	-7.9	-29.1	-20.8	36.7*	Fam108b ABPP HTS=80.0*
O=C(CSc1nnc(NCc2ccccc2)s1)c1ccco1	2.5	4.3	1.3	2.3	-0.9	0.8	x
Cc1ccccc1-c1nc2sc3c(c2c(=O)o1)CCC3	-5.0	-1.0	20.8*	-1.4	1.8	1.1	11.4
CCOC(=O)c1c(CN2CCN(C)CC2)n(C)c2cc(Br)c(OC)cc12	-3.4	1.1	-2.8	-1.5	-3.0	-2.5	x
COc1ccc(N/N=C(\C=N\O)C(=O)c2ccc(OC)cc2)cc1	57.4*	15.7	47.2*	0.8	-5.2	5.4	42.3*
COc1ccc(NC(=O)C2C3C=CC4(O3)C2C(=O)N(CCCN2CCCC(C)C2)C4C(=O)NC2CCCCC2)cc1 (stereo not given)	-3.4	-0.4	-4.0	2.6	-0.5	2.3	x
CCOC(=O)c1c(C)[nH]c(C(=O)N/N=C\c2ccccc2O)c1C	3.7	-1.9	18.8*	4.3	-10.8	-11.2	-9.7
CCn1nc(C)c(CNC(=O)C2CCC(=O)N(Cc3ccc(Cl)cc3)C2)c1C (stereo not given)	1.8	9.4	1.2	-2.6	0.2	1.3	x
Cc1[nH]c2c(C)cccc2c1CCNC(=O)c1ccc2c(c1[N+](=O)[O-])C(=O)c1ccccc1C2=O	31.2*	8.2	23.5*	-4.4	20.9	-2.5	30.3*	Fam108b ABPP HTS=60.0*
COc1cccc(OCc2cc(/C=N/Nc3ccc(C(=O)O)cc3)ccc2OC)c1	9.9	5.5	13.8	-1.3	7.7	2.3	x
Cc1nn(-c2ccccc2)c(N2CCCC2)c1/C=N/NC(=O)c1cccc(S(=O)(=O)Nc2ccc(Cl)cc2)c1	15.0	-18.3	21.9*	0.9	-33.5	-14.4	-6.2
O=C(O)CSc1ncnc2scc(-c3ccc(Br)cc3)c12	4.4	2.7	1.8	-4.3	3.9	-1.3	x
CCOc1ccc2nc(NC(=O)C3CCCN(S(=O)(=O)c4c(C)noc4C)C3)sc2c1 (stereo not given)	-1.0	-11.2	0.4	1.5	-2.2	-4.7	x
CCC(=O)Oc1ccc(C/C(=N\O)c2ccc(O)cc2O)o1	36.0*	3.7	25.9*	3.4	24.6	6.8	17.8
COc1ccc(N2CSC3=C(C#N)C(c4cc(OC)ccc4OC)CC(=O)N3C2)c(OC)c1 (stereo not given)	-3.0	8.8	2.2	-4.5	30.6	-0.8	x
COc1ccc(OC)c2[nH]c(C(=O)N/N=C/c3ccccc3O)cc12	59.7*	-0.5	53.2*	-2.6	-22.4	-6.6	20.8*
CC(=O)OC1COC(n2c(O)c(N=NC(N)=S)c3ccccc32)C(OC(C)=O)C1OC(C)=O (stereo not given)	-1.6	-0.8	4.2	-1.4	7.1	0.3	x
COc1ccc(NC(=O)Nc2cccc([N+](=O)[O-])c2)cc1Cl	42.3*	8.0	31.7*	0.1	-13.9	-5.5	97.4*	Fam108b ABPP HTS=10.0
O=C(NC(=S)NNC(=O)c1ccccc1O)c1cccc([N+](=O)[O-])c1	4.7	-3.4	19.3*	-0.1	7.1	-3.4	10.1
COc1cc2c(cc1NC(=O)Nc1ccccc1)oc1ccccc12	30.7*	4.2	33.4*	-2.6	-34.6	-10.9	42.9*	Fam108b ABPP HTS=90.0*
Cc1ccc2nc(/C(C#N)=C\c3ccc(N4CCCCC4)c([N+](=O)[O-])c3)[nH]c2c1	67.5*	15.3	31.0*	-3.9	-9.5	-8.0	-0.2
COC(=NC(C)C)NC(C)C	4.3	-0.9	-3.3	2.7	0.6	-1.7	x
SMILES	PME-1 primary	LYPLA2 counter	Fam108B inh	PAD4 FP inh	GSTO1 counter	LYPLA1 inh	Fam108b inh conf	others
O=C1C(NS(=O)(=O)c2cccs2)=C(N2CCOCC2)C(=O)c2ccccc21	4.5	7.9	2.4	-10.4	7.4	2.4	x
COc1ccc(NS(=O)(=O)c2ccc3c(c2)[C@H]2C=CC[C@H]2[C@@H](c2ccc(C(=O)O)cc2)N3)cc1	-37.0	-11.3	35.3*	-11.8	15.2	-8.5	33.3*	Fam108b ABPP HTS=0.0
CSc1nc(NCCOCCO)c2sc3nc(-c4ccco4)c4c(c3c2n1)CCC4	-4.6	-10.8	28.5*	-8.5	20.7	-12.1	5.4
Cc1ccc(OC(=O)c2ccc(N3CCOCC3)c([N+](=O)[O-])c2)cc1	-2.4	23.2	-2.9	2.2	7.5	6.5	x
COc1cc(/C=C2/C(=O)NN(c3cccc(C)c3)C2=O)cc([N+](=O)[O-])c1O	5.7	4.4	82.5*	-1.0	8.5	3.6	5.7
COc1ccc(-c2csc3nc(-c4ccccc4OC)oc(=O)c23)cc1	-9.3	15.9	27.9*	1.5	3.0	3.5	51.5*	Fam108b ABPP HTS=85.0*
Cc1ccc(C)n1-c1cccc(C(=O)O)c1	-26.7	0.8	34.6*	7.2	53.2*	-3.3	43.3*	Fam108b ABPP HTS=0.0
Nc1nn2cc(-c3ccc(Br)cc3)nc2c2ccccc12	-0.8	-0.8	26.9*	-1.1	-27.1	-8.5	3.4
COc1cc(/C=N/NC(=O)c2cc3ccccc3[nH]2)ccc1O	36.0*	1.4	20.4*	-0.9	-9.1	-6.0	18.7*
COc1cc(OC)cc(C(=O)Oc2ccc(/C=N/Nc3nc4ccccc4s3)cc2OC)c1	30.9*	-1.1	25.8*	-3.2	0.0	-4.0	11.6
Cc1ccc(C)c(N2CCN(C(=O)CCc3nc(-c4ccc(Br)cc4)no3)CC2)c1	x	x	x	-5.1	x	x	x
Nc1ccc(O)cc1	49.6*	8.9	64.1*	52.0*	97.8*	7.0	7.2
CCOC(=O)c1ccc(NC(=O)CN2C(=O)C(=O)N(CC(C)C)C2=O)cc1	3.8	6.8	4.3	-2.7	-2.5	0.6	x
NS(=O)(=O)c1ccc(N=Nc2c(=O)[nH]n3c(=O)c4c([nH]c23)CCCC4)cc1	6.8	-6.1	6.6	0.4	-3.1	-0.5	x
CCOc1ccc(CC(=O)NCc2ccc3c(c2)cc(C)n3C)cc1	1.8	2.5	-2.9	-0.3	8.8	-0.4	x
CCc1ccc(S(=O)(=O)N=C2C=C(Sc3ncn[nH]3)C(=O)c3ccccc32)cc1	x	x	x	x	x	x	x	Fam108b ABPP HTS=60.0*
COc1cc([N+](=O)[O-])ccc1NC(=O)Nc1ccc2c(c1)OCCO2	18.8	2.8	18.8*	1.4	5.3	-1.2	1.2
